Laboratory results from PubChem BioAssay (NCATS).
Results filed as inconclusive are left out. Active and inactive are the calls of the source. Unless noted, the call rests on the fitted dose curve; in most records, active means well fitted curve in either direction with a large enough effect (not every such curve was filed as active); inconclusive means small, poorly fitted or top-dose-only effect, or another doubt; inactive means flat fitted curve, though single readings scatter.

Experiments:
[1] = molecular target: Lysosomal acid glucosylceramidase (Homo sapiens) (UniProt P04062); assay: Glucocerebrosidase-p2 (AID 348; in the data active means potency below about 10 µM; further: potency means the concentration at half of the fitted maximal effect); conditions: purified GBA, blue fluorogenic substrate, 40 min
Procedure, shortened: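 Normal human glucocerebrosidase (0.2 nM) with blue fluorogenic substrate (80 uM final) in citrate/phosphate pH 5.9 with 10mM sodium taurocholate, 0.01% tween-20; 40 min RT, NaOH/glycine stop; fluorescence Ex 365/Em 440; AC50 from a titration from 0.6 nM upwards.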

[2] = AP1 Signaling Pathway (AID 357); conditions: ME-180 AP-1-bla reporter, EGF-induced, beta-lactamase ratio, 5 h; at 7.69 µM (top of the series) unless noted;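 further: ME-180 reporter cells stimulated with EGF at its EC50 level; on the % scale 0 is the no-effect control and ±100 the full control effect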
Procedure, shortened: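 Beta-lactamase reporter under AP-1 response element, ME-180 background. Stimulus: EC50 EGF. Compound exposure 5 h, 37 °C. Detection: CCF4, 2.5 h RT, 460/530 nm. Values: AC50 from titration.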

[3] = molecular target: Cytochrome P450 1A2 (Homo sapiens) (UniProt P05177); assay: p450-cyp1a2 (AID 410; calls by dose curve; further: potency means the concentration at half of the fitted maximal effect;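 on activity change, negative = inhibition: -100% = full effect of reference inhibitor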); conditions: recombinant CYP1A2, luciferin-ME demethylation, luminescence; series mostly up to 57 µM
Procedure, shortened: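 20nM CYP1A2, 100uM Luciferin-ME (=Km), 100mM KPO4; cpd 10 min RT; +NADPH regen, 60 min RT; stop/detect 20 min; luminescence. Normalized to furafylline 57 uM = full inhibition.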

[4] = NFAT Signaling Pathway (AID 444); conditions: Jurkat NFAT-bla M1, carbachol, beta-lactamase ratio, 5 h; at 7.69 µM (top of the series) unless noted;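 further: carbachol stimulus at about its EC50 of 1 µM final; on the % scale 0 is the no-effect control and ±100 the full control effect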
Procedure, shortened: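 Jurkat cells with NFAT-driven β-lactamase reporter and co-expressed M1 receptor, stimulated with carbachol (final 1 uM, ~EC50), compound titration, 5 h at 37 °C. CCF4 loaded 1 h at RT; 460/530 nm ratio gave %activity and AC50.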

[5] = Stat Signaling Pathway (AID 446); conditions: ME-180 (cervical carcinoma) SIE beta-lactamase reporter, IL-6 stimulated, 5 h; at 7.69 µM (top of the series) unless noted;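 further: ME-180 cervical cancer cells given 40 pM IL-6 alongside compound; SIE-controlled beta-lactamase reporter measured as 460/530 nm FRET emission ratio; on the % scale 0 is the no-effect control and ±100 the full control effect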
Procedure, shortened: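 FRET read-out (405 nm excitation, 460/530 nm emission) of a beta-lactamase reporter under a STAT-inducible element in ME-180 cervical carcinoma cells. Cells with compound receive 40 pM IL-6 for 5 h. Values are normalised to AC90 stimulation and AC90 JAK-inhibitor controls.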

[6] = molecular target: Glucocorticoid receptor (Homo sapiens) (UniProt P04150); assay: GR-EFC Redistribution (AID 451; calls by dose curve; further: potency means the concentration at half of the fitted maximal effect); conditions: CHO-K1 GR-EFC translocation, beta-gal luminescence, 2 h
Procedure, shortened: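 CHO-K1 cells expressing nuclear EA and GR-ED fragments of b-gal; compounds titrated up to 46 uM final, 2 h at 37 C. GR nuclear translocation read as complemented b-gal luminescence after 1 h RT detection.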

[7] = molecular target: Mitogen-activated protein kinase 10 (Mus musculus) (UniProt Q61831); assay: JNK3 AlphaScreen Assay (AID 530); conditions: JNK3 lysate, c-Jun phosphorylation; series mostly up to 57.1 µM;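 further: kinase came from lysate of stimulated human HepG2 cells; signal reports phosphorylation of biotinylated GST-cJun 1-79 at Ser73 with 10 µM ATP; on the % scale 0 is the no-effect control and ±100 the full control effect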
Procedure, shortened: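 HepG2 lysate (IL-1b/TNFa pre-activated) + biotin-GST-cJun 1-79 + anti-pSer73 cJun; cpd titration, 15 min RT; ATP 10 uM start; Tris pH 7.6, MgCl2, DTT, vanadate; beads in EDTA buffer; AlphaScreen.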

[8] = molecular target: 3',5'-cyclic-AMP phosphodiesterase 4B (Homo sapiens) (UniProt Q07343); assay: qHTS Assay for Inhibitors of PDE-IV (AID 607; active means well fitted activation curve with a large enough effect in the main read-out, with a control signal flat, not every such curve was filed as active; further: % of control where 0% means no effect); conditions: HEK293 ACTOne CNG channel cells, membrane potential fluorescence; series mostly up to 22.9 µM
Procedure, shortened: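 Cell-based read-out of cAMP via a modified cyclic nucleotide-gated channel and membrane potential dye (535/590 nm) in HEK293 cells expressing PDE4 endogenously. Compounds tested up to 22.9 uM final; 100 uM RO 20-1724 reference.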

[9] = molecular target: Cytochrome P450 3A4 (Homo sapiens) (UniProt P08684); assay: qHTS Assay for Inhibitors and Substrates of Cytochrome P450 3A4 (AID 884; active means well fitted curve in the direction sought with a large enough effect; an effect the other way counts as inactive or inconclusive; further: nearly all actives have a fitted effect of over 50% in size; further: potency means the concentration at half of the fitted maximal effect); conditions: recombinant CYP3A4, Luciferin-PPXE luminescence; series mostly up to 57.1 µM
Procedure, shortened: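 Luminescent readout of luciferin produced by CYP3A4 (20 nM) dealkylation of Luciferin-PPXE, 25 uM (its KM). NADPH-driven reaction ran 60 min at RT after 10 min compound preincubation; data scaled to 57 uM ketoconazole as 100% inhibition.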

[10] = molecular target: Cytochrome P450 3A4 (Homo sapiens) (UniProt P08684); assay: qHTS Assay for Activators of Cytochrome P450 3A4 (AID 885; active means well fitted curve in the direction sought with a large enough effect; an effect the other way counts as inactive or inconclusive; further: nearly all actives have a fitted effect of over 65% in size; further: potency means the concentration at half of the fitted maximal effect); conditions: recombinant CYP3A4, Luciferin-PPXE luminescence, 60 min; series mostly up to 57.1 µM
Procedure, shortened: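 Luminescent readout of luciferin formed from 25 uM Luciferin-PPXE (KM level) by 20 nM CYP3A4 in 200 mM KPO4, with 60 min NADPH-driven reaction at room temperature after 10 min compound exposure. Ketoconazole (57 uM) defined 100% inhibition.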

[11] = molecular target: Cytochrome P450 2D6 (Homo sapiens) (UniProt P10635); assay: qHTS Assay for Inhibitors and Substrates of Cytochrome P450 2D6 (AID 891; active means well fitted curve in the direction sought with a large enough effect; an effect the other way counts as inactive or inconclusive; further: nearly all actives have a fitted effect of over 60% in size; further: potency means the concentration at half of the fitted maximal effect); conditions: recombinant CYP2D6, luciferin-ME EGE luminescence; series mostly up to 57.1 µM
Procedure, shortened: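 Luminescent read-out of luciferin formed by 5 nM human CYP2D6 demethylating 30 uM Luciferin-ME EGE (Km level) over 60 min at room temperature after NADPH regeneration addition. Data normalized to full inhibition by 1.43 uM quinidine.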

[12] = qHTS Assay for Lipid Storage Modulators (AID 1519; calls by dose curve); conditions: Drosophila S3 cells, BODIPY lipid droplet/cell ratio, laser cytometry, cells loaded with oleic acid; for activity change, negative = inhibition: at 57.5 µM (top of the series)
Procedure, shortened: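 Cells seeded at 5,000 per well were treated with compounds over a concentration series and loaded with oleic acid (400 uM, as added). Lipid droplet fluorescence (488 nm excitation, 500-530 nm channel) was read by laser-scanning cytometry and normalized to 20 uM Triacsin C.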

[13] = Primary qHTS for small molecule stabilizers of the endoplasmic reticulum resident proteome: Secreted ER Calcium Modulated Protein (SERCaMP) assay (AID 1508630; active means well fitted curve in the direction sought with a large enough effect; an effect the other way counts as inactive or inconclusive; further: on the % scale 0 is the no-effect control and ±100 the full control effect); conditions: SH-SY5Y GLuc-SERCaMP (Gaussia luciferase released on ER calcium loss) secretion, thapsigargin, luminescence; series mostly up to 38.4 µM
Procedure, shortened: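 The SH-SY5Y reporter protocol was run at 3 concentrations up to 38.3 uM (primary) or 11 concentrations (follow-up): 16 h compound, 100 nM thapsigargin for 4 h, then extracellular luciferase luminescence.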

[14] = molecular target: Cytochrome P450 2C9 (Homo sapiens) (UniProt P11712); assay: qHTS Assay for Inhibitors and Substrates of Cytochrome P450 2C9 (AID 883; active means well fitted curve in the direction sought with a large enough effect; an effect the other way counts as inactive or inconclusive; further: on the % scale 0 is the no-effect control and ±100 the full control effect; nearly all actives have a fitted effect of over 60% in size); conditions: recombinant CYP2C9, luciferin-H luminescence, 60 min; series mostly up to 57.1 µM
Procedure, shortened: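 Human CYP2C9 (10nM) with Luciferin-H at 100uM (its KM) in 25mM KPO4; compound preincubated 10 min at 37C, then NADPH regeneration for 60 min at 37C. Luciferin read by luminescence after detection reagent; normalized to 57uM sulphaphenazole as full inhibition.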

[15] = molecular target: Cytochrome P450 2C19 (Homo sapiens) (UniProt P33261); assay: qHTS Assay for Inhibitors and Substrates of Cytochrome P450 2C19 (AID 899; active means well fitted curve in the direction sought with a large enough effect; an effect the other way counts as inactive or inconclusive; further: on the % scale 0 is the no-effect control and ±100 the full control effect; nearly all actives have a fitted effect of over 60% in size); conditions: recombinant CYP2C19, luciferin-H EGE luminescence; series mostly up to 57.1 µM
Procedure, shortened: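 5 nM human CYP2C19 with 10uM Luciferin-H EGE (at KM) in 50mM KPO4, compound preincubated 10 min at 37C, then NADPH regeneration for 60 min at 37C. Luciferin read by luminescence after detection reagent; normalized to 57uM ketoconazole as full inhibition.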

[16] = measured here: cell count channel max response
[17] = measured here: lipid channel max response

Chain of Lysosomal acid glucosylceramidase (Homo sapiens) (P04062 whole entry, looked up): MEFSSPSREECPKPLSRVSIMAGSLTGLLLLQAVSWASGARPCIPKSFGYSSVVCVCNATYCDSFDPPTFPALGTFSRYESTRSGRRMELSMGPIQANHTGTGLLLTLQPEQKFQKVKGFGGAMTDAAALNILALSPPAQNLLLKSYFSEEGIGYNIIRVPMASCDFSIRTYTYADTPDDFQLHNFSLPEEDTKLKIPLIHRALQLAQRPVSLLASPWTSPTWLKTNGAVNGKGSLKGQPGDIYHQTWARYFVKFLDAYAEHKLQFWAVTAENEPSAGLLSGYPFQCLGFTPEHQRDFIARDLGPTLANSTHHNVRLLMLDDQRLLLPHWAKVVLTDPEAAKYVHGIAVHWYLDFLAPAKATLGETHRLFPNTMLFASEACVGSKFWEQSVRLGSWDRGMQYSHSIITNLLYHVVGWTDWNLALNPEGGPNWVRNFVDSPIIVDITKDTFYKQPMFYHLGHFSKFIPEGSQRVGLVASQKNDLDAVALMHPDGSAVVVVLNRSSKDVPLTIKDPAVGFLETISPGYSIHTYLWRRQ
Chain of 3',5'-cyclic-AMP phosphodiesterase 4B (Homo sapiens) (Q07343 whole entry, looked up): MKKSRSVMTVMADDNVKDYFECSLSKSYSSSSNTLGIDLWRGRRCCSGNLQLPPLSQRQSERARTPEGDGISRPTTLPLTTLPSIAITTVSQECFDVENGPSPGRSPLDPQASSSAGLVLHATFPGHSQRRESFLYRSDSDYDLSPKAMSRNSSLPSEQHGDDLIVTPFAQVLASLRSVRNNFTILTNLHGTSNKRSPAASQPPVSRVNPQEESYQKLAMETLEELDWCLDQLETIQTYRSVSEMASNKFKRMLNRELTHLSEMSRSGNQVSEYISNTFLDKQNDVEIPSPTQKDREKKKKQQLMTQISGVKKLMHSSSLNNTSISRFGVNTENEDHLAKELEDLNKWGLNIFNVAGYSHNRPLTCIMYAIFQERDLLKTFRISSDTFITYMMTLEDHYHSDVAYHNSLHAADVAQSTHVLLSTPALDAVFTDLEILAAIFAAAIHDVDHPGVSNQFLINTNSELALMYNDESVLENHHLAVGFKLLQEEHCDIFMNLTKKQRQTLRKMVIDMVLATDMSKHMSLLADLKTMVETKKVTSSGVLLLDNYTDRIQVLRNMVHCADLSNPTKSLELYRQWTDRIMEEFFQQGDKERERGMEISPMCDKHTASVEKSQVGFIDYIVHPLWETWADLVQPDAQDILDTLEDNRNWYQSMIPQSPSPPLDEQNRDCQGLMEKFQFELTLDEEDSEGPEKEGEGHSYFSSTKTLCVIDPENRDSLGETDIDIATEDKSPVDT
Chain of Glucocorticoid receptor (Homo sapiens) (P04150 whole entry, looked up, the tested form may be a part): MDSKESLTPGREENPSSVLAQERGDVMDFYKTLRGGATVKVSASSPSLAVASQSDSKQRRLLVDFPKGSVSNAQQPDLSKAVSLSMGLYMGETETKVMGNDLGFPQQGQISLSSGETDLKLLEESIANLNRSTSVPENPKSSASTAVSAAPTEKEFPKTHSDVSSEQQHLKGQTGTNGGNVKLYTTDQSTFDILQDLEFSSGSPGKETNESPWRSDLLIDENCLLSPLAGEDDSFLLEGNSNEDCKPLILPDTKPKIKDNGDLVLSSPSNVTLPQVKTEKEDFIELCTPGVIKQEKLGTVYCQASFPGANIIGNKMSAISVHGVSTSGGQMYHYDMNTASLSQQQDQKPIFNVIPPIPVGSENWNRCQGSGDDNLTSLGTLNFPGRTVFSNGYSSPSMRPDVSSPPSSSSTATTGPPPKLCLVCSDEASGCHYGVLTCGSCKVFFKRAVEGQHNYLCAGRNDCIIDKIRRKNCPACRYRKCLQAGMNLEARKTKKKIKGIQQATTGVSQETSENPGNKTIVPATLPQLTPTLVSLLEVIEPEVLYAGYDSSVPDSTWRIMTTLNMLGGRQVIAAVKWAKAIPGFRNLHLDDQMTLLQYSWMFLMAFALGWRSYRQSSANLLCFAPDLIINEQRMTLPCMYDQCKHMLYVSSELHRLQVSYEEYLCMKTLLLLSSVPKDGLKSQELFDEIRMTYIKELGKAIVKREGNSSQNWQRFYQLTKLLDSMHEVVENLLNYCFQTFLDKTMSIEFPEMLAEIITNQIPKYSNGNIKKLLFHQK
Chain of Cytochrome P450 1A2 (Homo sapiens) (P05177 whole entry, looked up): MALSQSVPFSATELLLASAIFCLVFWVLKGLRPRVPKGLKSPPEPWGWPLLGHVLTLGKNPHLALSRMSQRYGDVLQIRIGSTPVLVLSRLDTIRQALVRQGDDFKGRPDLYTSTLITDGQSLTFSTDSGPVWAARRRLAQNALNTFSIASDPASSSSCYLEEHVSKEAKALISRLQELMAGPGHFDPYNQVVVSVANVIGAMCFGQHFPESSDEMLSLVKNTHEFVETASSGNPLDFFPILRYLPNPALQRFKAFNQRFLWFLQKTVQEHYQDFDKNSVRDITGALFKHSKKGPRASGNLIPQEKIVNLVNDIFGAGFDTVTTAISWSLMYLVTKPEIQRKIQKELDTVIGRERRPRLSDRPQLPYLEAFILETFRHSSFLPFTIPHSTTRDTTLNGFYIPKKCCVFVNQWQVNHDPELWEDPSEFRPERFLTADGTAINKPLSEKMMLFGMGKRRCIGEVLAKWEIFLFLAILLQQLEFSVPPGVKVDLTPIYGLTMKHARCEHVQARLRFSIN
Chain of Cytochrome P450 3A4 (Homo sapiens) (P08684 whole entry, looked up): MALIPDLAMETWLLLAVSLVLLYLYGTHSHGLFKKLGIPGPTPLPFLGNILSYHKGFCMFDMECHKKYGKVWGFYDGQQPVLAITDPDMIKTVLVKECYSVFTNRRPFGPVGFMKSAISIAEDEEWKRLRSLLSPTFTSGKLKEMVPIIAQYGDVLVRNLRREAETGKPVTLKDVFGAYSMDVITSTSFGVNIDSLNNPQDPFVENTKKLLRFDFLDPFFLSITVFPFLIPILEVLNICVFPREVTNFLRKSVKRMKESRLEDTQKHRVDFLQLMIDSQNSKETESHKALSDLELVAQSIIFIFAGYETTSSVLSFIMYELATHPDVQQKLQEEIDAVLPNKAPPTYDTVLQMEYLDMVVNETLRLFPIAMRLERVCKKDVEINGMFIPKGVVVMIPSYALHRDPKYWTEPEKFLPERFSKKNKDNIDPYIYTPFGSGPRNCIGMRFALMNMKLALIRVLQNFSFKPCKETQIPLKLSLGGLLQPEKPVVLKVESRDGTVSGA
Chain of Cytochrome P450 2D6 (Homo sapiens) (P10635 whole entry, looked up): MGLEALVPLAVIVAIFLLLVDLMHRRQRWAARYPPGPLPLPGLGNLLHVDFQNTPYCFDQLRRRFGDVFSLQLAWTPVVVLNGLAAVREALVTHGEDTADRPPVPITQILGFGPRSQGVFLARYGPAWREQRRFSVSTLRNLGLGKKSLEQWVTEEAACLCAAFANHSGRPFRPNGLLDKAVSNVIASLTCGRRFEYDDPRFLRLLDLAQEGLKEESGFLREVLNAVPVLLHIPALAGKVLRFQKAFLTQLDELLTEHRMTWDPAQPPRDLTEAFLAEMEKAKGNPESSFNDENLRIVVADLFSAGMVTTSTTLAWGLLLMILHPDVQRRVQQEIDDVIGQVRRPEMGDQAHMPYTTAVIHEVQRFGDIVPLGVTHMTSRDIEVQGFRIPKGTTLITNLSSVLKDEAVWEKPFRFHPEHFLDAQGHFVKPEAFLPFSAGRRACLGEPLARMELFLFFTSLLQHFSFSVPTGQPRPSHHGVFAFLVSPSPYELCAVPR
Chain of Cytochrome P450 2C19 (Homo sapiens) (P33261 whole entry, looked up): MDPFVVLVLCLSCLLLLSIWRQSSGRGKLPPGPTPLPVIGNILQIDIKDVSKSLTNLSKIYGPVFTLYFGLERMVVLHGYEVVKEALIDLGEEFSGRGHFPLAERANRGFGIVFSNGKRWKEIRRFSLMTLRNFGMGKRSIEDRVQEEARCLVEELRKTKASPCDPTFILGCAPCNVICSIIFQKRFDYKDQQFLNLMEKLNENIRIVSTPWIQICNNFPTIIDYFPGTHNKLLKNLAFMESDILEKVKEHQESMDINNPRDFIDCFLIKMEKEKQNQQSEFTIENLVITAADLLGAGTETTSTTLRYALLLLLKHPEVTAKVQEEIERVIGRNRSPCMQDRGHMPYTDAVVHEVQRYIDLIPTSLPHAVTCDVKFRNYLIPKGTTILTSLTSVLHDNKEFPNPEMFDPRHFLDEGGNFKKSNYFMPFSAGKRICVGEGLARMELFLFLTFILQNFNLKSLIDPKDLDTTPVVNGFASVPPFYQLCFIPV
Chain of Cytochrome P450 2C9 (Homo sapiens) (P11712 whole entry, looked up): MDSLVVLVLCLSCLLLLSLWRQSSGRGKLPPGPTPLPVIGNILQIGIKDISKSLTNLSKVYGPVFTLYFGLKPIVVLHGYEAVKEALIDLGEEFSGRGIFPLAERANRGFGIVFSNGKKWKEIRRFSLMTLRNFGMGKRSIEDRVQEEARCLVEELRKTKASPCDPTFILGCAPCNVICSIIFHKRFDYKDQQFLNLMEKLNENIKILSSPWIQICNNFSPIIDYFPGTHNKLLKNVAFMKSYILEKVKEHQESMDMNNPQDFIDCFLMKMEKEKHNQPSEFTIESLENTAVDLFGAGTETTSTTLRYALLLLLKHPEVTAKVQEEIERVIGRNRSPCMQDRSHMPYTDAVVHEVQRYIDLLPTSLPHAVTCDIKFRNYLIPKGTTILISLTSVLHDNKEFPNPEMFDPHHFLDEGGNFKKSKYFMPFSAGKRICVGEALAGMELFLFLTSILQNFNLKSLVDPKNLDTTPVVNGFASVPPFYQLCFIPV

COCC(=O)N1CCC2(CC1)CN(C(c1ccccc1)c1ccccc1)C2
-11.5%: max response [12, 16]
inactive: Potency [1] > 11.4 µM | activity change, negative = inhibition [2] 3.82% | Potency [3] | activity change, negative = inhibition [4] 11.6% | activity, negative = inhibition [5] -8.6% | Potency [6] > 46 µM | outcome [7] | Potency [8] | Potency [9] | activity change, negative = inhibition [12] 2.84% | Potency [13]
active: Potency [10] 25.1 µM | Potency [11] 2.51 µM
-6.58%: max response [12, 17]

O=C(c1csnn1)N1CCC2(CC1)CN(c1ccccn1)C2
active: Potency [10] 25.1 µM
22.2%: max response [12, 17]
inactive: Potency [1] > 11.4 µM | activity change, negative = inhibition [2] -7.48% | Potency [3] | activity change, negative = inhibition [4] -19.4% | activity, negative = inhibition [5] -1.49% | Potency [6] > 46 µM | outcome [7] | Potency [8] | Potency [9] | activity change, negative = inhibition [12] 4.89% | Potency [13]
15.6%: max response [12, 16]

O=C(c1cnccn1)N1CCC[C@@]2(CCN(c3ccccc3)C2)C1
18.8%: max response [12, 17]
17%: max response [12, 16]
inactive: Potency [1] > 11.4 µM | activity change, negative = inhibition [2] -15.8% | activity change, negative = inhibition [4] -3.48% | activity, negative = inhibition [5] -3.78% | Potency [6] > 46 µM | outcome [7] | Potency [8] | Potency [10] | activity change, negative = inhibition [12] -0.338% | Potency [13]
active: Potency [3] 15.8 µM | Potency [9] 7.94 µM

CC(C)NC(=O)N1CC[C@@]2(CCCN(C(=O)Oc3ccccc3)C2)C1
8.74%: max response [12, 16]
17.3%: max response [12, 17]
inactive: Potency [1] > 11.4 µM | activity change, negative = inhibition [2] 6.59% | Potency [3] | activity change, negative = inhibition [4] -15.6% | activity, negative = inhibition [5] -4.24% | Potency [6] > 46 µM | outcome [7] | Potency [8] | Potency [14] | Potency [9] | Potency [11] | Potency [15] | activity change, negative = inhibition [12] 1.37% | Potency [13]

Cc1noc(C)c1C(=O)N1CCC2(CCN(C(=O)Nc3ccccc3)CC2)CC1
4.81%: max response [12, 17]
-0.903%: max response [12, 16]
inactive: Potency [1] > 11.4 µM | activity change, negative = inhibition [2] -7.04% | Potency [3] | activity change, negative = inhibition [4] -2.66% | activity, negative = inhibition [5] -7.75% | Potency [6] > 46 µM | outcome [7] | Potency [8] | Potency [9] | activity change, negative = inhibition [12] 3.9% | Potency [13]

Cn1cccc1C(=O)N1CCC2(CC1)CCN(c1ccc(-c3ccccc3)cc1)CC2
active: Potency [3] 20 µM | Potency [10] 15.8 µM
-2.01%: max response [12, 16]
inactive: Potency [1] > 11.4 µM | activity change, negative = inhibition [2] -19.9% | activity change, negative = inhibition [4] 11.4% | activity, negative = inhibition [5] -10.4% | Potency [6] > 46 µM | outcome [7] | Potency [8] | Potency [9] | activity change, negative = inhibition [12] -6.03% | Potency [13]
-7.47%: max response [12, 17]
